# Experiments:
# Assay in all cases: PBM binding z-score (relative to random genomic background probes); higher = stronger binding; sequences stand for … in GC…GCGATTGACAGCGTAGAATGAAGG
# [1] = test system: RARb homodimer (NR concentration 270 nM)
# Method in brief: (§1)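 Custom Agilent 4×180K protein-binding microarrays carried double-stranded probes. Their 34-nt variable regions held direct-repeat seeds, single-nucleotide variants, half-site ablations and random human genomic background sequences. Arrays were incubated 1 h with ligand-free nuclear receptor dimers in PBS pH 7.4, 2% milk, 0.02% Triton X-100, 1 mM DTT, 0.2 mg/mL BSA and 0.4 mg/ml salmon testes DNA. Antibodies against each partner (one per run) detected binding, and scanned fluorescence was regression-normalized. Binding z-scores use random background probes as reference.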
# [2] = test system: RARg:RXRa (NR concentration 270 nM, RXRa partner concentration 90 nM)
# Method in brief: as §1
# [3] = test system: RARg homodimer (NR concentration 270 nM)
# Method in brief: as §1
# [4] = test system: RXRa DBDmut IVT, anti-RXR (DBD mutation: RXRa K156A/R161A, NR concentration 90 nM)
# Method in brief: as §1
# [5] = test system: RXRa homodimer (NR concentration 180 nM)
# Method in brief: as §1
# [6] = test system: THRa:RXRa (NR concentration 90 nM, RXRa partner concentration 90 nM)
# Method in brief: as §1
# [7] = test system: THRa homodimer (NR concentration 90 nM)
# Method in brief: as §1
# [8] = test system: VDR homodimer (NR concentration 270 nM)
# Method in brief: as §1
Sequence,PBM binding z-score [1],PBM binding z-score [2],PBM binding z-score [3],PBM binding z-score [4],PBM binding z-score [5],PBM binding z-score [6],PBM binding z-score [7],PBM binding z-score [8]
CGAACTAGGTCAAGGACAGTGTATCTCCGCACGC,3.56,3.8,4.37,1.87,2.55,3.45,2.61,0.841
GCTAGCAGGGCATTTGGGTCACTCAATGACGGGC,1.89,1.32,1.26,0.672,1.16,2.07,0.291,0.573
AGAATGAGGTTATACGTAGATCTGGGAAGAAAGT,0.334,1.39,0.958,1.1,1.94,2.03,0.225,0.724
TCTCGGAGGACACGAAAGGTCAGAGCTCGACATC,4.73,4.97,5.83,0.844,3.97,3.52,1.08,0.918
CGAACGAGGCCATGAGTTGATAGCAAATGCCGAT,0.354,0.599,0.821,0.851,0.328,0.837,-0.151,0.777
CAAACTAGGTCAAAGGCCAAAGTCGAGCCAACCA,3.34,5.06,4.83,1.8,4.98,3.05,0.429,0.659
GCGACTGGGCCATCAGCAGGTTACCATAACTTAA,0.461,-0.0254,0.0324,-0.654,-0.151,0.132,-0.441,-0.661
GCGACTGGGGCAAAGCAGATTACCATAAGGTTGG,-0.011,0.122,0.273,-0.0663,0.0208,-0.00555,-0.248,-0.153
CCTACTGGGCCATTCAGAGGTCATAGATCATATG,3.97,4.15,2.99,0.411,3.98,3.27,1.4,2.6
ATCGAAAGGTCGACGAGGTGAGTACACACCGTTT,3.26,4.26,4.18,1.34,4.5,3.7,1.06,2.27
GGAACCAGGGCAAAGTTGATAGCATCTGTCGACG,1.67,1.34,1.41,1.03,1.12,1.18,0.549,0.747
GCTAGTTGGTCAGTTAAAGGTCACACACCGGTCG,5.09,5.56,4.82,0.773,5.12,3.53,2.36,2.33
CCTACTGGGCCGCGAAAGGTCATTGATTCAGTGA,4.47,4.49,3.88,0.701,5.19,3.25,0.433,2.12
CCTACTGGGCCACCAAAGGTCATTGATTCAGTGA,4.49,4.61,4.52,0.43,5.36,3.67,0.763,2.66
ATATGGAGGTTATCGGGTCATTCAGTTTGCGCAT,3.56,4.27,3.28,2.19,4.9,3.71,3,4.69
CTACCCAGGTGAACAAGGTCGTTGATTACTATTC,1.57,1.18,0.941,0.701,1.46,2.94,1.87,1.92
TAGCCTATGTCATGCGGGCCAGTATAGTGTCGGC,-0.116,-0.1,-0.059,-0.904,0.0276,-0.313,-0.992,-0.661
TCTAGCAGGCCAGAGGGTAACTCAAGAGGTACGG,0.228,0.127,0.174,-0.0485,0.497,-0.104,-0.765,-0.49
GCTAGTTGGTCAGTAAAAGGACACACACCGGTCG,2.31,1.15,1.73,-0.384,0.00337,0.856,0.41,0.256

Sequence,PBM binding z-score [1],PBM binding z-score [2],PBM binding z-score [3],PBM binding z-score [4],PBM binding z-score [5],PBM binding z-score [6],PBM binding z-score [7],PBM binding z-score [8]
ACAGACAGGTGATGAAGTTAACTCAGGCTATCAT,0.22,-0.00666,0.328,-0.128,0.00488,1.38,-0.0538,0.197
AGAATGAGGTTATTAAGCTCAGGGAATTGCGGTC,0.163,0.737,0.334,2,1.6,1.99,0.104,0.783
TCTAGTTGGGCAAAGGTCACACACTCGAAATGCG,5.01,6.49,5.87,1.44,7.41,3.99,1.54,2.26
AGCATGAGGTTACCAAAGATCAGGGAAACGCTTG,1.04,2.27,1.81,1.12,2.78,2.96,0.893,0.309
AGAAAGAGGTTATTAAGATCAGGGAATTGCGGTC,1.12,1.78,1.29,1.26,2.21,1.39,0.443,0.737
TCTAGTTGGTCACGGAAGTCACACACGACGGGTA,1.41,1.36,1.54,0.587,1.21,0.441,0.354,0.0407
CCTAGTTGGTCAAGGTCACACGCGCTATAGGTAC,4.39,4.76,4.72,2.18,4.7,4.17,4.19,3.41
CCCAGCAGGCCAGGGTCACTCAAGCATTTCGCTT,2.82,3.02,2.79,0.022,3.26,2.81,1.3,1.55
CCTCGGAGGAGAACAGGAGGTCAGAGCTGCCAGA,2.87,2.04,1.63,-0.274,1.76,2.21,0.793,0.851
AGAACGAGGGCACGATGAGTTGATAGCAGAGTAG,1.22,2.18,2.42,1.77,1.57,2.03,0.236,1.66
TCTGCTAGGTCAACGATGGGCAGCTAATCTGCTA,2.74,3.94,5.25,0.549,2.44,2.63,0.424,-0.398
GCTATTAGTAGAAAGGGCAACCGAATGATTCTCG,1.83,0.904,1.32,0.538,0.634,0.234,-0.401,-0.301
CCTCGGAGGACAACAGGAGGTCAGAACTGCCAGA,3.33,3.23,3.05,0.497,1.81,2.59,0.726,0.781
GCTTGTAGGTCAAGGTTAAGAAAGACTAAGCTAA,3.22,4.98,5.18,1.26,4.8,2.91,0.735,0.622
CCTTACGGGTTACTGACAGGTTATAGCATTTGGA,0.885,2.22,0.806,0.177,1.54,1.11,-0.00572,0.261
GCTGCTAGGTCAGGTTGGTCAGCGAACGGGTACG,2.73,2.68,4.03,0.514,1.11,1.8,0.422,0.896
TTACCAAGGTGAAGGTCGTTGTTCCCTCTGTAGA,2.09,1.36,1.24,0.33,1.49,2.4,1.18,1.11
CGTCCACGGTCAGAGAGGTCAGTGAATGCCGAGT,4.32,3.6,4.74,0.914,2.75,2.54,0.458,2.11
TGTCAAAGTTCAAAGGTAGCGTAAGTATCCACAC,3.86,5.84,5.8,4.41,6.07,2.76,-0.0719,3.39

Sequence,PBM binding z-score [1],PBM binding z-score [2],PBM binding z-score [3],PBM binding z-score [4],PBM binding z-score [5],PBM binding z-score [6],PBM binding z-score [7],PBM binding z-score [8]
CGAACTAGGTCATTCAGGACAGTGAATACATTGA,2.72,3.7,4.69,2.77,2.8,3.63,2.13,2.27
ATATGTAGGTTACGGGTCATTCAGGTTGGTTCGC,3.24,3.35,2.58,1.69,4.31,3.15,1.49,3.37
ATATGTAGGTTAAGGGTCATCCAGGTTGGTTCGC,4.18,5.45,4.39,1.99,6.92,3.69,1.82,3.82
CGTCAAAGTTCAAAGTAACGTAACAGAAAGCAGC,3.42,5.52,5.99,4.98,4.88,1.72,-0.272,4.15
GTACCAAGGTGCATAGGTCGTTGATGAGTAGGCG,0.393,0.769,0.407,0.546,1.3,0.111,-0.427,0.968
ATCTCTAGGTAAGACTCAGTTCAGTGTAGAACGC,0.758,0.266,0.408,0.967,0.133,0.88,0.909,1.39
GCTAGTTGGTCAGTAAAAGGTCACTCACCGGTCG,5.26,5.05,4.43,0.781,4.21,3.31,1.47,1.36
TCCATTAGTTGAAGGGCAACCGACGAGTCCGTTT,1.47,0.679,0.586,1.9,1.05,0.553,0.351,1.57
CGTCCAAGGTCGGCAGGTCAGTGAAAGCGACGTG,3.1,3.38,3.66,1.36,2.08,2.13,0.0758,0.171
CCTAATGGGCCAAAAAGGTCATTGATGCCGATAA,4.33,4.34,4.05,1.29,4.45,3.03,0.29,2.59
TCATAAAGGTAAACAGGTGAAAGTCCGTAAGTTA,1.37,1.34,0.882,1.53,1.74,1.22,0.368,0.647
AGAAAGAGGGCAATGAGTTGATAGCACGGGTGGC,1.65,1.64,2.08,1.7,1.07,0.681,-0.101,3.05
TCAGCTAGGTCAACGATGGTCAGCTAATCTGCTA,3.49,3.89,4.83,1.11,2.49,2.88,0.578,-0.3
CCGACTGGGGCAGCAAGGTTACCATACCATCCGG,1.52,0.772,0.82,-0.746,0.706,1.21,0.373,0.0128
GCATATAGGTAATACAAGGTAAAAGTCCGATTGT,-0.415,0.25,0.58,0.137,0.294,3.49,0.0793,-0.0351
TCTAGTTGGTCAAAGGTCATACACTCGAAATGCG,5.06,6.94,5.49,2.31,8.07,4.15,1.94,3.4
TCTTGGAGATCAACAGGAGGTTAAGAAAGATCGA,0.488,1.9,0.145,0.185,1.3,1.14,-0.452,-0.283
CCTTATGGGTCACTCCAGGTTATAGCATCGGAGT,2.87,3.68,3.9,0.586,3.31,4.85,0.288,0.918

# Source: the supplement of paper PMC6555819
